# Source: PubChem BioAssay
# Activity calls are given as the source filed them. Unless noted, no rule for the calls is given here.
# What was measured:
# [1] = HepG2 liver cancer cell viability effects, profiling panel, resazurin fluorescence, 24 h, PK04 Diversity Set (AID 1172); conditions: higher = more signal; also: test concentration not given here
# [2] = basal S. cerevisiae growth modulation, no modifier, primary screen, OD600, strain BY4716, 24 h, basal condition (AID 1173); conditions: OD600, 24 h, higher = more signal, called active from +8 up or from −8 down
# [3] = MM1S myeloma cell viability, profiling panel, resazurin fluorescence, basal, 24 h, PK04 Diversity Set (AID 1174); conditions: higher = more signal, called active from +8 up or from −8 down;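 also: MM1S multiple myeloma cell line; test concentration not given here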
# [4] = target: Dihydroorotate dehydrogenase (quinone), mitochondrial (Plasmodium falciparum (isolate 3D7)) (UniProt Q08210); experiment: PfDHODH enzyme inhibitors, primary screen, biochemical, C-terminal His tag, absorbance 600 nm (AID 1175); conditions: DCIP absorbance 600 nm, higher = more signal, called active from +8 up or from −8 down;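 also: recombinant parasite enzyme with a five histidine tag at its C terminus; test concentration not given here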
# Dihydroorotate dehydrogenase (quinone), mitochondrial (Plasmodium falciparum (isolate 3D7)), sequence (Q08210 whole entry, looked up): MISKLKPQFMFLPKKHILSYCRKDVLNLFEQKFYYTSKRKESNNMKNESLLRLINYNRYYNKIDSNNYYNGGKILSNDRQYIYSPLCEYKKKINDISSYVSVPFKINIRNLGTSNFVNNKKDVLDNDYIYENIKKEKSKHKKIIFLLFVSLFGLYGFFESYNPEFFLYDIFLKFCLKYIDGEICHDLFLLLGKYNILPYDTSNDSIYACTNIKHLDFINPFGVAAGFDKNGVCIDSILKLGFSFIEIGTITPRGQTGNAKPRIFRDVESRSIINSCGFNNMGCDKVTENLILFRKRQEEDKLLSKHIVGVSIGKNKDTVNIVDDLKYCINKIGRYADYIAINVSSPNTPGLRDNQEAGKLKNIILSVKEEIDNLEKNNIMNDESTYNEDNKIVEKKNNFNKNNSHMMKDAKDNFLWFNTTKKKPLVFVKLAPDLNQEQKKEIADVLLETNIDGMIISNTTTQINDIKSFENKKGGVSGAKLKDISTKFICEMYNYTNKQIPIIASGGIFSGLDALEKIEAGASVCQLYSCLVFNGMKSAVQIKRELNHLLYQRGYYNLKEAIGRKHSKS
# [5] = P. aeruginosa biofilm formation inhibitors, primary screen, strain PAO1, LB-PBS medium, absorbance 600 nm (AID 1176); also: test concentration not given here; conditions: P. aeruginosa PAO1 growth/biofilm, A600, 12 h; higher = more signal
# [6] = S. cerevisiae RM11-1a growth modifiers, primary screen, strain RM11-1a, OD600, basal, 24 h (AID 1177); conditions: OD600, 24 h, higher = more signal, called active from +8 up or from −8 down;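 also: cultures grown under basal conditions with no added stressor; test concentration not given here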
# [7] = E. coli acrAB mutant growth effects, primary screen, E. coli filamentation inducers, strain DRC39, OD650, 24 h (AID 1178); conditions: higher = more signal, called active from +8 up or from −8 down;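 also: growth measured as culture turbidity by optical density at 650 nm; test concentration not given here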
# [8] = E. coli acrAB mutant growth effects, primary screen, E. coli filamentation inducers, strain DRC39, OD650, 48 h (AID 1179);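 also: screen aims at cell division blockers that make cells filament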; conditions: E. coli DRC39 delta-acrAB growth, higher = more signal, called active from +8 up or from −8 down
# [9] = RPMI8226 myeloma cell viability, profiling panel, resazurin fluorescence, basal, 24 h, PK04 Diversity Set (AID 1180); conditions: higher = more signal;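 also: RPMI8826 multiple myeloma cell line at 5000 cells per well; test concentration not given here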
# [10] = target: E3 ubiquitin-protein ligase XIAP (Homo sapiens) (UniProt P98170); experiment: XIAP binders, primary screen, biophysical, small-molecule microarray, fluorescence 635 nm (AID 1181); conditions: small-molecule microarray binding, higher = more signal;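 also: score merges 667 nm emission and signal to noise over triplicate slides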
# E3 ubiquitin-protein ligase XIAP (Homo sapiens), sequence (P98170 whole entry, looked up): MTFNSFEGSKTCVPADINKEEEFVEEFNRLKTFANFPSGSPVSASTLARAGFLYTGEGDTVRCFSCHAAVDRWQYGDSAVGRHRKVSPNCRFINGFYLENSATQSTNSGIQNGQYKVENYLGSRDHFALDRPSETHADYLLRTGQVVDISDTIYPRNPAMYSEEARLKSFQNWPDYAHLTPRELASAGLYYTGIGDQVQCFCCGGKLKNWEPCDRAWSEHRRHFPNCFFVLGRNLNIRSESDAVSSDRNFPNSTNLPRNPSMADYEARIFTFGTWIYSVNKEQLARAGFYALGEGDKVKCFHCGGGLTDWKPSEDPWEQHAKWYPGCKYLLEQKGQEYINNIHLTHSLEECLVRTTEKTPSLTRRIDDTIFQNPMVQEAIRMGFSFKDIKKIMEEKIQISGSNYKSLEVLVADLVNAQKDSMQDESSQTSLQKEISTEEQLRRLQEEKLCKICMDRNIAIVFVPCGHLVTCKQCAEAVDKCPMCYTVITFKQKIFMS
SMILES,z-score [1],z-score [2],z-score [3],composite z-score [4],z-score [5],z-score [6],z-score [7],z-score [8],z-score [9],composite z-score [10]
O=C1C[C@@](C(=O)NCc2ccccc2)(c2ccc([N+](=O)[O-])cc2)[C@@H](c2ccc(CO)cc2I)N1C1CCCCC1,-0.327,0.432 (inactive),0.566 (inactive),0.634 (inactive),-0.301 (inactive),1.88 (inactive),0.445 (inactive),-0.0118 (inactive),0.787,-0.115
COCCCNC(=O)[C@@]1(Cc2ccccc2N=[N+]=[N-])N=C(c2ccc(OCCCO)cc2)O[C@H]1c1ccccc1CN=[N+]=[N-],-0.859,-0.255 (inactive),-1.2 (inactive),0.283 (inactive),1.72 (inactive),0.154 (inactive),2.63 (inactive),0.575 (inactive),-2.25,-0.183
COCCOC(=O)N1C(=O)[C@@]2(c3cc(C#CCC(C(=O)OC)C(=O)OC)ccc31)[C@H](c1ccc(OCCO)cc1)N1[C@H](c3ccccc3)[C@H](c3ccccc3)OC(=O)[C@H]1[C@@H]2C(N)=O,0.331,1.87 (inactive),-0.22 (inactive),-1.15 (inactive),2.32 (inactive),2.34 (inactive),-0.102 (inactive),-0.554 (inactive),-0.112,0.049
COCC(=C=CC[C@@H](O)c1ccccc1OCCO)C[C@@H](O)COCc1ccccc1,0.905,-0.413 (inactive),1.26 (inactive),-1.47 (inactive),0.191 (inactive),-2.04 (inactive),2.4 (inactive),1.6 (inactive),0.935,0.145
COCCCNC(=O)[C@]1(CCS(=O)(=O)c2ccccc2)N=C(c2ccc(OCCCO)cc2)O[C@@H]1c1ccccc1,0.484,-0.324 (inactive),0.294 (inactive),0.888 (inactive),-0.0304 (inactive),-0.588 (inactive),0.604 (inactive),0.607 (inactive),-0.0847,0.209
N#Cc1ccc(NN2C(C(O)c3ccccc3)C=CC3C(=O)N(c4ccccc4)C(=O)C32)cc1 (stereo not given),-0.822,-1.47 (inactive),-0.0476 (inactive),-0.804 (inactive),0.158 (inactive),-0.323 (inactive),-0.371 (inactive),0.0355 (inactive),-1.15,-0.0062
Cc1ccc(S[C@]2(C(=O)O)CC(=O)N(C3CCCCC3)[C@@H]2c2ccc(CO)cc2)cc1,-0.628,-1.74 (inactive),0.0977 (inactive),0.234 (inactive),0.512 (inactive),-0.332 (inactive),0.643 (inactive),1.48 (inactive),0.273,-0.0031
NC(=O)NCC#Cc1ccc2c(c1)[C@]1(C(=O)N2)[C@H](c2ccc(O)cc2)N2[C@H](c3ccccc3)[C@H](c3ccccc3)OC(=O)[C@H]2[C@@H]1C(=O)NC[C@H](O)c1ccccc1,0.22,-0.683 (inactive),0.953 (inactive),-0.494 (inactive),-0.136 (inactive),-0.0444 (inactive),0.203 (inactive),0.841 (inactive),0.82,0.045
COC(=O)[C@@]1(Cc2ccc(OC)cc2)[C@H]2c3cc(C(=O)N(C)C)n(Cc4cc(C)n(C)n4)c3C[C@H]2CN1C(=O)c1ccccc1,-1.04,0.932 (inactive),-1.82 (inactive),-0.546 (inactive),0.992 (inactive),0.949 (inactive),-1.2 (inactive),-1.29 (inactive),-0.936,0.0018
COCCCNC(=O)[C@@]1(C)c2ccccc2C(=O)N(c2ccc(C)cn2)[C@H]1c1ccc(CO)cc1,0.361,-0.156 (inactive),-0.321 (inactive),0.0772 (inactive),0.112 (inactive),-0.795 (inactive),-0.0985 (inactive),-0.087 (inactive),0.157,0.286
O=C(O)[C@@]1(Cc2ccccc2)COC(c2ccc(OCCCO)cc2)=N1,0.0838,1.02 (inactive),0.296 (inactive),1.75 (inactive),0.274 (inactive),1.4 (inactive),1.58 (inactive),0.466 (inactive),0.318,0.33
COCCCNC(=O)[C@@H]1c2ccccc2C(=O)N(Cc2cc(F)cc(C(F)(F)F)c2)[C@H]1c1ccc(CO)cc1,-0.434,-0.336 (inactive),-0.522 (inactive),-1.13 (inactive),0.36 (inactive),-0.955 (inactive),-0.109 (inactive),-0.0475 (inactive),-0.197,-0.309
